Rows were chosen to be rich in hits. Some 2.4% of all compounds tested hit in one or more screens of this group.
D2 ag-1: agonists of human D2 dopamine receptor (beta-arrestin). 360,000 compounds, 0.084% hits. activation, % (test concentration not listed). DiscoveRx PathHunter D2 beta-arrestin, luminescence, 90 min; 100% = 57 uM dopamine signal. P14416; in the data active = activation above about 40%
Target sequence (P14416 whole entry, looked up): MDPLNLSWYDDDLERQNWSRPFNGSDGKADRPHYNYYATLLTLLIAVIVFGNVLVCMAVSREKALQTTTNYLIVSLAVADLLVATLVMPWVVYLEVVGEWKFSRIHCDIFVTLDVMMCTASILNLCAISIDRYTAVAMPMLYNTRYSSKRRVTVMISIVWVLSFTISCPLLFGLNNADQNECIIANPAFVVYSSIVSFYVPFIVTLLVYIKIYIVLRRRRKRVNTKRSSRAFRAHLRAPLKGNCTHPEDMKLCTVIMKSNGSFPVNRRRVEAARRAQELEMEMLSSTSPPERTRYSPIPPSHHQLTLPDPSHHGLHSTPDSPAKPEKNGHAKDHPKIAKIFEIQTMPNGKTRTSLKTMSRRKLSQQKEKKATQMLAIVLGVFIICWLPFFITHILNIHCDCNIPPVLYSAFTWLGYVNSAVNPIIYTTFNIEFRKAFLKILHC
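Agonist mode: compounds alone added to overnight-plated D2 PathHunter cells for 90 min at 37 C, with 57 uM final dopamine (EC100) defining full response. Beta-arrestin recruitment detected by chemiluminescent reagent, read after 1 h at ambient temperature.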
D2 PAM-1: positive allosteric modulators of human D2 dopamine receptor; P14416; HEK293 T-REx D2, calcium flux, EC20 dopamine potentiation; potentiation, % at 10 µM; 340,000 compounds, 0.34% hits; AID 485347;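 active = potentiation over 3 SD above the plate norm, cut at about 30% in these data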; note: 0% is about no effect
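Potentiation of an EC20 dopamine calcium response is measured in a force-coupled, tetracycline-inducible Hek293 Trex D2 line. Compound-only kinetic reads over 180 s flag agonists before dopamine addition.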
D2 PAM-2: potentiates the human D2 dopamine receptor allosterically | DiscoveRx D2 beta-arrestin cells, luminescence, 90 min; 100% = 57 uM dopamine signal | P14416 | 360,000 compounds, 0.23% hits | potentiation, % (test concentration not listed) | AID 624464; in the data active = potentiation above about 50%
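D2 cells co-treated with compound plus 50 nM dopamine (EC20) for 90 min at 37 deg C to detect potentiation. Beta-arrestin recruitment was read as enzyme-fragment luminescence after 1 h at ambient temperature. Full response was set by 57 uM dopamine.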
D2 antagonist: D2 dopamine receptor (human) antagonism | 340,000 compounds, 2% hits | HEK293 TREx D2 cells, calcium flux, dopamine EC80 | AID 485344 | inhibition, % at 10 µM; in the data active = inhibition above about 30%; inactive = below that, where a call was filed; note: 0% is about no effect
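Compounds are added to dye-loaded, induced HEK293 T-REx cells coupled to calcium release via D2; after a 3 min kinetic read an EC80 dopamine stimulus is given and fluorescence is recorded for 3 more min.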
D2 ag-2: activates the human D2 dopamine receptor. P14416. HEK293 T-REx D2 cells, calcium flux agonist mode. activation, % at 2 µM. 340,000 compounds, 0.53% hits. AID 485358;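 active = activation over 3 SD above normal in the single-dose calcium agonist read, cut at about 30% in these data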; note: 0% is about no effect
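Tetracycline-induced HEK293 Trex cells with D2 receptor force-coupled to calcium signaling, plated overnight at 30 C and loaded with no-wash calcium dye. Calcium flux read kinetically for 180 s after compound addition; responses flag agonists.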
Active calls of the source: *; ! = not confirmed by another sample.

COCCc1ccc(OCC(O)CNC(C)C)cc1 (configuration not stated) was read as D2 ag-1 -2, D2 PAM-1 -4, D2 PAM-2 0, D2 antagonist 34*! and D2 ag-2 1.
`CN(C)CCN(C(=O)c1ccc(S(=O)(=O)N2CCc3ccccc32)cc1)c1nc2ccc(F)cc2s1` gave D2 ag-1 -6, D2 PAM-1 -18, D2 PAM-2 -22, D2 antagonist 69* and D2 ag-2 -1.
Screening COC(=O)Cn1c(CN2CCN(c3ccc(F)cc3)CC2)nc2c1c(=O)n(C)c(=O)n2C returned D2 ag-1 -2, D2 PAM-1 -30, D2 PAM-2 -7, D2 antagonist 30* and D2 ag-2 0.
`O=C(NC(CO)C(O)c1ccc([N+](=O)[O-])cc1)C(Cl)Cl` (configuration not stated) gave D2 ag-1 4, D2 PAM-1 -16, D2 PAM-2 -5, D2 antagonist 52* and D2 ag-2 2.
`CCOC(=O)C1(CCc2ccccc2)CCN(C(=O)CN2CCOC2=O)CC1` gave D2 ag-1 -2, D2 PAM-1 13, D2 PAM-2 -1, D2 antagonist 37* and D2 ag-2 0.
`CCN(CC)CCOc1nnc(-c2ccc(OC)cc2)c2ccccc12` gave D2 ag-1 1, D2 PAM-1 -9, D2 PAM-2 -26, D2 antagonist 0 and D2 ag-2 0.
For O=S(=O)(c1ccc2c(c1)OCO2)N1CCN(c2nnnn2-c2ccccc2)CC1 the results were D2 ag-1 -4, D2 PAM-1 26, D2 PAM-2 -7, D2 antagonist 36* and D2 ag-2 1.
`CCOC(=O)CSc1nc2c(sc(=S)n2-c2ccc(OCC)cc2)c(=O)[nH]1` gave D2 ag-1 7, D2 PAM-1 -2, D2 PAM-2 6, D2 antagonist 18 and D2 ag-2 -1.
`O=C1CC(c2ccc(S(=O)(=O)NCc3ccccc3)cc2)CN1` (configuration not stated) gave D2 ag-1 -2, D2 PAM-1 4, D2 PAM-2 -1, D2 antagonist 1 and D2 ag-2 0.
CCOc1ccc(NC(=O)CN2CCCN(Cc3cc(C)ccc3C)S2(=O)=O)cc1 was read as D2 PAM-1 -3 and D2 ag-2 -1.
For Cc1ccc(-n2nc3c(N4CCC(C(=O)NCc5ccc(C)o5)CC4)nnc(C)c3c2C)cc1 the results were D2 ag-1 3, D2 PAM-1 31*, D2 PAM-2 -9, D2 antagonist 7 and D2 ag-2 0.
`CC1CCCCC1NC(=O)C1CCN(c2c3c(nc4ncnn24)CCC3)CC1` (configuration not stated) gave D2 ag-1 -4, D2 PAM-1 -2, D2 PAM-2 0, D2 antagonist 34* and D2 ag-2 -2.
Screening Clc1ccccc1OCCCCN1CCCCC1 returned D2 ag-1 -5, D2 PAM-1 -28, D2 PAM-2 -5, D2 antagonist 77* and D2 ag-2 1.
`Cc1ccc(-n2c3c(cc(-c4nc(-c5ccc(Cl)cc5)cs4)c2=O)C(=O)CC(C)(C)C3)cc1` gave D2 PAM-1 -5 and D2 ag-2 0.
For CN(CC(=O)Nc1ccc(F)cc1)C(=O)CSc1ccc2c(c1)OCCO2 the results were D2 ag-1 -2, D2 PAM-1 -16, D2 PAM-2 -2, D2 antagonist 9 and D2 ag-2 0.
`O=C(O)c1ccc2c(c1)NC(=O)C(N1CCCC1)S2` (configuration not stated) gave D2 ag-1 -2, D2 PAM-1 -11, D2 PAM-2 -9, D2 antagonist 10 and D2 ag-2 1.
`O=C(O)CCc1ccc(-c2cccs2)n1CCC(=O)O` gave D2 ag-1 -4, D2 PAM-1 8, D2 PAM-2 10, D2 antagonist -1 and D2 ag-2 1.
`O=C1c2cc3ccccc3c(-c3ccccc3)c2C(=O)N1c1ccccn1` gave D2 ag-1 -4, D2 PAM-1 2, D2 PAM-2 -21, D2 antagonist 46* and D2 ag-2 6.
For Cc1c(C(=O)Nc2ccc3c(c2)OCCO3)sc2nc(-c3ccccc3)cn12 the results were D2 ag-1 3, D2 PAM-1 -4, D2 PAM-2 -7, D2 antagonist 73* and D2 ag-2 -1.
O=C(CCN1CCC(c2ccccc2)C1)c1cccs1 (configuration not stated) was read as D2 ag-1 -1, D2 PAM-1 -23, D2 PAM-2 -16, D2 antagonist 11 and D2 ag-2 0.
`O=c1nc(/C=C/c2ccccc2C(F)(F)F)cc(C(F)(F)F)[nH]1` gave D2 ag-1 -3, D2 PAM-1 9, D2 PAM-2 -10, D2 antagonist 32* and D2 ag-2 -2.
For Cn1c(=O)[nH]c(=O)c2c1nc(N1CCOCC1)n2CCSc1nnnn1-c1ccccc1 the results were D2 ag-1 6, D2 PAM-1 -7, D2 PAM-2 -7, D2 antagonist 37* and D2 ag-2 0.
For O=C(Oc1cccc(Oc2ccccc2)c1)N1CCOCC1 the results were D2 ag-1 0, D2 PAM-1 7, D2 PAM-2 -5, D2 antagonist 41* and D2 ag-2 -1.
Screening CC1CCN(C(=O)CSc2nnc(-c3ccc(S(=O)(=O)N4CCOCC4)cc3)n2C)CC1 returned D2 ag-1 -1, D2 PAM-1 53*, D2 PAM-2 -8, D2 antagonist -17 and D2 ag-2 0.
Screening O=C1C=C(Nc2cccnc2)c2ccccc2C1=O returned D2 ag-1 12 and D2 PAM-2 58*.
Cc1ccc(C(=O)N2CCCC(Nc3ccc(C(C)C)cc3)C2)cn1 (configuration not stated) was read as D2 ag-1 1, D2 PAM-1 0, D2 PAM-2 -4, D2 antagonist -4 and D2 ag-2 0.
`COc1ccc(NC(=O)c2cn(-c3ccccc3)nc2-c2ccc(C)cc2)cc1` gave D2 PAM-1 -17.
For C=CCc1ccccc1OCC(O)CN1CCN(c2ccccc2OC)CC1 (configuration not stated) the results were D2 ag-1 1, D2 PAM-1 -27, D2 PAM-2 -24, D2 antagonist -7 and D2 ag-2 1.
For Cc1ccc(C2CCN(C(=O)Nc3ccc(Cl)c(Cl)c3)C2)cc1 (configuration not stated) the results were D2 ag-2 1.
Screening COc1ccc(OC)c(N(CC(=O)NN=C2CCN(C)CC2)S(=O)(=O)c2ccccc2)c1 returned D2 ag-1 2, D2 PAM-1 6, D2 PAM-2 0, D2 antagonist 6 and D2 ag-2 -1.

Compound activity from PubChem BioAssay.
